In PubChem BioAssay (NCI):
The panel holds about 83,000 compounds, 20% with a hit somewhere; the sample as a whole holds those more often.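 Interpretation: 100, growth as untreated; towards 0, rising growth inhibition; 0, no net growth; 0 to -100, cell death. Compounds scoring below 10 were considered active.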 A number with no mark means an inactive call. The source made the active and inactive calls.

system: HL-60(TB) leukemia; assay: NCI-60 one-dose screen, 48 h (100 = growth as untreated, 0 = no growth, -100 = all killed); settings: 10 µM unless noted

First: O=C1C(c2c[nH]c3ccccc23)=C(c2coc3cc(Br)ccc23)C(=O)N1O
Second: COc1ccc(C(=O)c2sc3nc(-c4ccccc4OC)ccc3c2N)cc1OC
The growth of the first is higher: 103% for the first, 13.9% for the second.

Compared with NC(=O)c1ccc(-c2cccc3c(=O)nc(N4CCOCC4)oc23)cc1, N#C/C(=C\c1ccc(-c2ccc(Cl)cc2)o1)c1nc(-c2ccco2)cs1 is lower in growth: 97.5% for the first, 92.3% for the second.

Going from COc1cc(/C=N/NC(=O)c2ccc(-n3cc(-c4ccccc4)nn3)cc2)cc(OC)c1OC to COc1cc(OC)c(/C=C/C(=O)c2c(N)cc(OC)cc2OC)c(OC)c1, the growth falls from 101% to 12.7%.

Compared with CC(C)[C@@H]1C=C2CC[C@H]3[C@](C)(CN)CCC[C@]3(C)[C@H]2CC1, O=C(O)CCNC1CCCCC1 is higher in growth: 70.1% for the first, 97.5% for the second.

First: CCOC(=O)C(CSC(c1ccccc1)(c1ccccc1)c1ccccc1)NC(=O)C(CSC(c1ccccc1)(c1ccccc1)c1ccccc1)NC(c1ccccc1)(c1ccccc1)c1ccccc1 (stereo not drawn)
Second: CC(C)(C)c1nc(-c2cccc(NS(=O)(=O)c3c(F)cccc3F)c2F)c(-c2ccnc(N)n2)s1
The growth of the first is higher: 118% for the first, 35.1% for the second.

In the case of [2H]C([2H])([2H])Oc1cccc(/C=C/C(=O)/C=C(/C=C/c2cccc(OC([2H])([2H])[2H])c2OC([2H])([2H])[2H])OB(F)F)c1OC([2H])([2H])[2H], the growth is reported as 60%.

In the case of O=C1CCCCN1CCCCC#Cc1cccc(C#Cc2cccnc2)c1, the growth is reported as -23.2% (active).
COc1cc(/C=C2\C(=O)N(c3c(Cl)cccc3Cl)c3ccccc32)cc(OC)c1O was tested, and the growth was -6.44% (active).
